In PubChem BioAssay AID725 (NMMLSC, 2007) one finds inhibition data, which are given here for 89 compounds.

Out of some 1,300 compounds screened, fewer than 10 were called active. How the calls were made is not given here. The list is a sample of the results.

The target of the assay is N-formyl peptide receptor 2 (Homo sapiens) (UniProt P25090). Nature of the assay: FPRL1 fluorescent ligand binding inhibitors, primary screen, selectivity assay for FPR ligand SAR project, cell-based, flow cytometry, HTS counterscreen (AID 725). The note with it: FPRL1-expressing cells, hits give high values, concentration not given here. (Flow cytometry measures light scatter and fluorescence of single cells or particles in a stream.)
N-formyl peptide receptor 2 (Homo sapiens), sequence (P25090 whole entry, looked up): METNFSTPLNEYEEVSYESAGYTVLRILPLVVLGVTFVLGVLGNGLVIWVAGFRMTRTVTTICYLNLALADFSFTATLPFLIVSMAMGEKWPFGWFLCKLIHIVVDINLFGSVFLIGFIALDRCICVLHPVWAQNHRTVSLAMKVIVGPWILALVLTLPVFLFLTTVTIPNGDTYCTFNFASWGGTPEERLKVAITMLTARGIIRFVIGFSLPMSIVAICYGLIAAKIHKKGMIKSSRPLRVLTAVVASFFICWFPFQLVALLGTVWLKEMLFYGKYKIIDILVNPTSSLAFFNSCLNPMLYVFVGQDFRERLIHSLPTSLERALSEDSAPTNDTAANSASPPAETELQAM
Turning to `CCOc1ccccc1C(=O)N(Cc1ccc(Cl)cc1)Cc1ccco1`, the inhibition (usually the drop in the measured response relative to a control, in per cent) is -14.6% (inactive).
The figure for `Cc1nnc(N2C(=O)C(=O)/C(=C(/O)c3ccccc3)C2c2ccc(Cl)cc2)s1` (centres undefined) is -5% (inactive); for `CCOc1ccccc1C1C(C#N)=C(SC)NC(=O)C1C(=O)OC` (centres undefined) it is 7.1% (inactive); for `O=C1C(=O)N(CCCN2CCOCC2)C(c2cccc(Br)c2)/C1=C(\O)c1ccccc1` (centres undefined) it is 5.8% (inactive).
As for `CN(C)CCN1C(=O)C(O)=C(C(=O)c2cc3ccccc3o2)C1c1cccc(Oc2ccccc2)c1` (centres undefined), the inhibition is 1.3% (inactive).
The figure for `COC(=O)c1c(NC(=O)c2cccc(Br)c2)sc(C)c1C` is 3.3% (inactive); for `Cc1ccc(N2C(=O)CSC2c2ccccc2F)cc1C` (centres undefined) it is -4.3% (inactive).
For `CCN(CC)Cc1c(O)ccc2c(=O)c(-c3ccc(OC)c(OC)c3)c(C(F)(F)F)oc12` the value was -8.6% (inactive).
For `O=C1C(=O)N(c2cccnc2)C(c2cccc(F)c2)/C1=C(/O)c1ccccc1` (centres undefined) the value was -1.7% (inactive).
Consider `COc1cccc(C2C(C(=O)c3cc4ccccc4o3)=C(O)C(=O)N2CCN2CCOCC2)c1` (centres undefined), for which the inhibition is 2.7% (inactive).
For `Cc1ccc(C2/C(=C(\O)c3ccccc3)C(=O)C(=O)N2c2nnc(C)s2)cc1` (centres undefined) the value was -1.8% (inactive).
As for `CCCN(C(=O)[C@H]1[C@@H]2C[C@@H]3[C@H]1C(=O)O[C@@H]3C2)c1ccccc1OCC`, the inhibition is 9.1% (inactive).
The figure for `CN(C)c1ccc(C2C(C(=O)c3ccco3)=C(O)C(=O)N2CC2CCCO2)cc1` (centres undefined) is -0.8% (inactive); for `Cc1onc(-c2c(Cl)cccc2Cl)c1C(=O)NC1CCCCC1` it is -7.3% (inactive); for `CCN(CC)C(=O)c1c(NC(=O)c2ccccc2F)sc2c1CCC(C)C2` (centres undefined) it is 2.2% (inactive).
The figure for `Cc1ccc(C2/C(=C(\O)c3ccccc3)C(=O)C(=O)N2CCN2CCNCC2)cc1` (centres undefined) is 7.6% (inactive).
`COc1ccc(C2/C(=C(/O)c3ccccc3)C(=O)C(=O)N2c2ccc(F)cc2)c(OC)c1` (centres undefined): the inhibition is 3.6% (inactive).
For `CCC(=O)Oc1ccc2c(C)c(Cc3ccccc3)c(=O)oc2c1C` the value was -5.7% (inactive).
For `CC1CCN(Cn2nc(-c3ccco3)n(-c3ccccc3)c2=S)CC1` the value was 6.9% (inactive); for `CCCN(C(=O)[C@H]1[C@@H]2C[C@@H]3[C@H]1C(=O)O[C@@H]3C2)c1ccccc1F`, 15.9% (inactive).
The figure for `CCOC(=O)c1c(NC(=O)c2csc3c2CCCC3)sc2c1CCCC2` is -7% (inactive); for `O=C(c1ccc(Br)cc1)N(Cc1ccco1)Cc1ccccc1F` it is 27.5% (inactive); for `O=C(O)C1CCCCC1C(=O)Nc1ccc(O)cc1` (centres undefined) it is -4.1% (inactive).
For `CCOC(=O)COc1ccc2c(=O)c(-c3ccccc3OC)c(C(F)(F)F)oc2c1`, the inhibition was -6.1% (inactive).
The figure for `Cc1ccc2c(c1)oc(=O)n2C(=O)COc1ccccc1` is 4.9% (inactive); for `COc1ccc(C2C(C(=O)c3cc4ccccc4o3)=C(O)C(=O)N2CCN(C)C)cc1OC` (centres undefined) it is 9.3% (inactive).
The figure for `Cc1nnc(N2C(=O)C(O)=C(C(=O)c3cccs3)C2c2ccccc2)s1` (centres undefined) is 1.7% (inactive).
The figure for `Cc1ccc(C2/C(=C(\O)c3ccc(Cl)cc3)C(=O)C(=O)N2CCN2CCOCC2)cc1` (centres undefined) is 0.3% (inactive).
Turning to `CCN(CC)C(=O)c1c(NC(=O)c2cccc(C)c2)sc2c1CCCCC2`, the inhibition is 0.5% (inactive).
The figure for `O=c1c(-c2ccc(Cl)cc2)c(C(F)(F)F)oc2c(CN3CCCCC3)c(O)ccc12` is 2.2% (inactive); for `COC(=O)c1c(NC(=O)c2cncc(Br)c2)sc2c1CCCC2` it is -1.3% (inactive).
Take `COC(=O)c1c(NC(=O)c2ccc(F)cc2)sc2c1CCC2`: the inhibition was -10.9% (inactive).
The figure for `COc1ccc(Br)cc1CNC(=O)Cn1ncc2ccccc21` is -17.2% (inactive); for `CCN(C(=O)c1noc2c1CC(C)CC2)c1cccc(C)c1` (centres undefined) it is -9.6% (inactive); for `O=C1C(=O)N(Cc2cccnc2)C(c2cccc(Br)c2)/C1=C(\O)c1ccccc1` (centres undefined) it is 4.9% (inactive).
The figure for `O=C1O[C@@H]2C[C@H]3C[C@@H]2[C@@H]1[C@H]3C(=O)N1CCc2ccccc21` is -14.7% (inactive); for `CCCOc1ccc(/C(O)=C2\C(=O)C(=O)N(CCN3CCOCC3)C2c2ccc(C(C)C)cc2)cc1C` (centres undefined) it is -8.4% (inactive); for `Cc1ccc(/C(O)=C2/C(=O)C(=O)NC2c2ccc3c(c2)OCO3)cc1` (centres undefined) it is 1.1% (inactive).
Consider `Cc1cc(C)nc(/N=C(/NC(=O)c2ccccc2)Nc2cccc(Cl)c2)n1`, for which the inhibition is -4.7% (inactive).
For `Cc1ccc(N2C(=O)C(=O)/C(=C(\O)c3ccc(Cl)cc3)C2c2cccnc2)cc1Br` (centres undefined) the value was 4.5% (inactive); for `COc1cc(C)nc(N(CCC(C)C)S(=O)(=O)c2ccc(C)cc2)n1`, -7.7% (inactive).
The figure for `CCOC(=O)c1cnn2c(=O)c3c(n(CC)c12)CCN(Cc1ccc(OC)cc1)C3` is 1.3% (inactive); for `CCOc1ccc(C2/C(=C(/O)c3ccccc3)C(=O)C(=O)N2c2ccc(C)c(Br)c2)cc1` (centres undefined) it is 1.2% (inactive); for `O=C(C1=C(O)C(=O)N(CCN2CCOCC2)C1c1cccnc1)c1cccs1` (centres undefined) it is -0.7% (inactive).
Turning to `COc1ccccc1C1/C(=C(\O)c2ccccc2)C(=O)C(=O)N1c1ccc(C)c(Cl)c1` (centres undefined), the inhibition is -1.5% (inactive).
The figure for `CCOC(=O)c1c(NC(=O)c2ccc(Br)cc2)sc(C)c1C` is 9.7% (inactive).
For `COc1cc(C2C(C(=O)c3cc4ccccc4o3)=C(O)C(=O)N2CCN(C)C)ccc1O` (centres undefined) the value was -0.3% (inactive); for `COc1ccc(N2C(=O)CSC2c2ccc(C(C)C)cc2)cc1` (centres undefined), 4.8% (inactive).
For `CCCCCCN1C(=O)C(=O)/C(=C(/O)c2ccccc2)C1c1ccc(Br)cc1` (centres undefined), the inhibition is 0.8% (inactive).
`COc1ccccc1C1CC(=O)NC2=C1C(=O)CC(c1ccccc1Cl)C2` (centres undefined): the inhibition is 0.3% (inactive).
The figure for `COC(=O)c1c(NC(=O)c2cccc(C)c2)sc2c1CCC(C)C2` (centres undefined) is -8.1% (inactive).
For `COc1ccc(Br)cc1CNC(=O)Cn1c(=O)oc2ccccc21`, the inhibition was -20.3% (inactive).
The figure for `O=C1C(=O)N(CCN2CCOCC2)C(c2ccncc2)/C1=C(\O)c1ccccc1` (centres undefined) is 0.7% (inactive); for `CCOC(=O)C1=C(C)N(c2ccc(C)cc2)C(=O)/C1=C\c1ccccc1OC` it is -4.9% (inactive); for `Cc1cccc(N2C(=O)CSC2c2ccc(Br)cc2)c1` (centres undefined) it is -3.9% (inactive).
The figure for `O=C(C(Cc1ccccc1)N1Cc2ccccc2C1=O)N1CCOCC1` (centres undefined) is -13.3% (inactive).
For `CCc1ccc(Oc2c(C(F)(F)F)oc3c(CN4CCOCC4)c(O)ccc3c2=O)cc1` the value was -5.8% (inactive).
In the case of `O=C1C(=O)N(c2nncs2)C(c2cccs2)/C1=C(/O)c1ccc(F)cc1` (centres undefined), the inhibition is -5.3% (inactive).
The figure for `CCCCCCc1cc2c(=O)c(-c3nc4ccccc4n3C)c(C(F)(F)F)oc2cc1O` is 3.9% (inactive); for `Cc1cc(C)cc(N2C(=O)CSC2c2ccccc2Br)c1` (centres undefined) it is -7.5% (inactive); for `CCOC(=O)C(CC)Oc1ccc2c(=O)c(-c3ccc(OC)c(OC)c3)c(C(F)(F)F)oc2c1` (centres undefined) it is 7.8% (inactive).
As for `COc1ccccc1C(CC(=O)NCc1cccs1)n1cccc1` (centres undefined), the inhibition was 12% (inactive).
For `Cc1ccc(Oc2c(C(F)(F)F)oc3c(CN4CCC(C)CC4)c(O)ccc3c2=O)cc1` the value was -2.8% (inactive); for `CC(C)OC(=O)c1c(NC(=O)C2CCCCC2)sc2c1CCCC2`, -2.7% (inactive).
The figure for `COc1ccc(C2C(C(=O)N3CCCC(C)C3)c3ccccc3C(=O)N2C)cc1` (centres undefined) is 2.3% (inactive); for `O=C(C1=C(O)C(=O)N(CCN2CCOCC2)C1c1cccs1)c1ccco1` (centres undefined) it is -2% (inactive).
For `Cc1ccc(C)c(Cn2c(=O)cc(C)c3c(C)nn(-c4ccccc4)c32)c1` the value was -16.2% (inactive).
In the case of `Cc1cc(C)cc(N2C(=O)N(c3ccccc3Cl)C3CS(=O)(=O)CC32)c1` (centres undefined), the inhibition is 2.6% (inactive).
For `O=C(C(c1ccccc1)N1Cc2ccccc2C1=O)N1CCCCCC1` (centres undefined) the value was 1.9% (inactive); for `CC(C)OC(=O)c1c(NC(=O)C2CCCC2)sc2c1CCCC2`, -0.2% (inactive); for `COc1ccc(C2C(C(=O)c3cc4ccccc4o3)=C(O)C(=O)N2c2nccs2)cc1` (centres undefined), 1% (inactive).
The figure for `CCN1C(=O)C(O)(CC(=O)c2ccc3c(c2)OCO3)c2ccccc21` (centres undefined) is -4.3% (inactive); for `O=C1c2cccc3cccc(c23)N1S(=O)(=O)c1ccccc1` it is -5% (inactive).
Regarding `COc1ccc(OC)c(C2/C(=C(\O)c3ccccc3)C(=O)C(=O)N2CCC(=O)O)c1` (centres undefined), the inhibition was -4.7% (inactive).
The figure for `NC(=O)c1c(NC(=O)C2C3C=CC(C3)C2C(=O)O)sc2c1CCCCC2` (centres undefined) is 7.3% (inactive); for `CCOC(=O)c1c(NC(=O)c2cccc(Cl)c2)sc(C)c1C` it is 6.4% (inactive); for `COc1ccc(-c2c(C)[nH]n3c(=O)c4c(nc23)CCCC4)cc1` it is -4.2% (inactive).
The figure for `Cc1ccc(N2C(=O)C(=O)/C(=C(\O)c3ccc(Cl)cc3)C2c2ccc(O)cc2)cc1Br` (centres undefined) is -2.4% (inactive); for `Cc1nnc(N2C(=O)C(O)=C(C(=O)c3ccco3)C2c2ccc(Cl)cc2)s1` (centres undefined) it is 0.1% (inactive); for `COc1ccc(C2/C(=C(\O)c3ccccc3)C(=O)C(=O)N2CCN2CCOCC2)cc1` (centres undefined) it is 0.4% (inactive).
The figure for `COc1ccccc1C(=O)NC(C)c1nc2ccccc2n1Cc1ccccc1C` (centres undefined) is -0.5% (inactive).
Regarding `O=C(c1ccccc1Br)N(Cc1ccc(F)cc1)Cc1ccco1`, the inhibition was -2% (inactive).
The figure for `COC(=O)c1c[nH]n2c(=O)c3c(nc12)C(=O)N(Cc1ccccc1)C3` is -4.5% (inactive); for `CCOC(=O)c1c(NC(=O)c2cccs2)sc2c1CCC(C(C)(C)C)C2` (centres undefined) it is -4.5% (inactive).
The figure for `Cc1cc(C)c(NC(=O)CSc2nncn3c2cc2oc(C)cc23)c(C)c1` is 13.3% (inactive); for `COc1cccc(OC)c1C(=O)Oc1ccc2c(=O)c(Oc3ccc4ccccc4c3)c(C(F)(F)F)oc2c1` it is 4.4% (inactive).
Turning to `Cc1cc(C)c(NC(=O)CSc2nncn3c2cc2occc23)c(C)c1`, the inhibition is 12% (inactive).
For `Cc1ccc(S(=O)(=O)NC(CC(=O)O)c2cccc(Cl)c2)c(C)c1` (centres undefined) the value was -6.5% (inactive); for `CCOC(=O)N1CCC(c2cc(=O)n3[nH]cc(C(=O)Nc4ccc(OCC)cc4)c3n2)CC1`, -5.2% (inactive).
